Here are results for 30 compounds from PubChem BioAssay (NCATS).

Active and inactive are the calls of the source. Calls follow the shape of the full dose curve.

What all share (test): Confirmatory Screen for Target Class Profiling of Small Molecule Inhibitors of Methyltransferases (AID 1745852); as to activity change, negative = inhibition: % is scaled to controls: 0 for no effect and ±100 for the full control effect
The target of assay [1] is Catechol O-methyltransferase (Homo sapiens) (UniProt P21964). To be noted: MTase-Glo luminescence, SAH detection, recombinant enzyme; measured here: COMT max response; stronger effect = lower value.
In assay [2] the target is Guanidinoacetate N-methyltransferase (Homo sapiens) (UniProt Q14353). To be noted: MTase-Glo luminescence, SAH detection, recombinant enzyme; activity change, negative = inhibition: at 57.3 µM (top of the series) unless noted; series mostly up to 57.3 µM.
Assay [3] deals with Nicotinamide N-methyltransferase (Homo sapiens) (UniProt P40261). To be noted: MTase-Glo luminescence, SAH detection, recombinant enzyme; measured here: NNMT max response; stronger effect = lower value.
Assay [4] concerns the target Phenylethanolamine N-methyltransferase (Homo sapiens) (UniProt P11086). To be noted: MTase-Glo luminescence, SAH detection, recombinant enzyme; measured here: PNMT max response; stronger effect = lower value.
Potency is read from the fitted curve at half-maximal effect.

Sequence of Catechol O-methyltransferase (Homo sapiens) (P21964 whole entry, looked up): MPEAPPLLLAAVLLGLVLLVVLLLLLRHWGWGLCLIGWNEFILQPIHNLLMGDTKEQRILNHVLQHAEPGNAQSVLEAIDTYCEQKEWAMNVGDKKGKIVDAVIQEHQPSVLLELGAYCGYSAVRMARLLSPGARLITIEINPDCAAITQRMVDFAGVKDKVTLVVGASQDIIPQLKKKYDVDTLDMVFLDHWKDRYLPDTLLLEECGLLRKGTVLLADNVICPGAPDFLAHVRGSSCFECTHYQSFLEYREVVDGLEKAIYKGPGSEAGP
Sequence of Nicotinamide N-methyltransferase (Homo sapiens) (P40261 whole entry, looked up): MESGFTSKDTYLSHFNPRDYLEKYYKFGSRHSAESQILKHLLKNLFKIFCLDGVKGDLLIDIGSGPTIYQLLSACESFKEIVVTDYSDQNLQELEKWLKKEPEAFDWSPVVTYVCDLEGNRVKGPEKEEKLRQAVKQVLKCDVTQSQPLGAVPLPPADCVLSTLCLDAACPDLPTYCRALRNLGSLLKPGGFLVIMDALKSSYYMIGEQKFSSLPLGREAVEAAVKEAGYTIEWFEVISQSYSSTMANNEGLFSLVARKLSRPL
Sequence of Phenylethanolamine N-methyltransferase (Homo sapiens) (P11086 whole entry, looked up): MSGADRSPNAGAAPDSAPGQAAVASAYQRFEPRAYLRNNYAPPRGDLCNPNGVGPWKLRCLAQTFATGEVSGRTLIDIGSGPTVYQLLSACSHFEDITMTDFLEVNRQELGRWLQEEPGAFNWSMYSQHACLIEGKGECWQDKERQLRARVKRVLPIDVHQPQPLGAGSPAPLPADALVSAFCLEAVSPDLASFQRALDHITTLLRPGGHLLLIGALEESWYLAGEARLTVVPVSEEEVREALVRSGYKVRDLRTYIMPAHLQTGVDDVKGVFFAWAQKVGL

For the compound `COc1cc2c(NC3CCN(C(C)C)CC3)nc(N3CCC(F)(F)CC3)nc2cc1OCCCN1CCCC1`, the activity was -11.2% in assay [1], -8.4% in assay [3] and -0.61% in assay [4]. In addition, the activity change, negative = inhibition in assay [2] is -0.0366%.

With `CC1=C(C(=O)OC2CCCCC2)C(c2ccc([N+](=O)[O-])cc2)C2=C(CC(C)(C)CC2=O)N1` (stereo not given), the activity in assay [1] is -30.3%; in assay [3], -8.48%; in assay [4], -64.1%. For the same compound, the Potency in assay [2] was 19.2 µM (active).

As for `COc1ccc(CCc2nc3c(C)c(-c4c(C)noc4C)c(C)cc3n2CCN2CCOCC2)cc1`, the activity in assay [1] is 6.34%; in assay [3], -28%; in assay [4] it was 1.27%. Also, in assay [2], the activity change, negative = inhibition amounted to 5.22%.

As to `CN(C)CCCn1cc(C2=C(c3c[nH]c4ccccc34)C(=O)NC2=O)c2ccccc21`, the activity was -45.6% in assay [1], -41.3% in assay [3] and -44.4% in assay [4]. The Potency in assay [2] is 27.1 µM (active).

Turning to `COc1c2c(c(C)c3c1C(=O)OC3)O[C@@]1(C)C[C@@H](OC(C)=O)[C@]34O[C@](OC)(CC[C@]3(C)[C@H]1C2)OC4(C)C`, the activity is -8.48% in assay [1], -50.2% in assay [3] and -7.63% in assay [4]. In addition, the activity change, negative = inhibition in assay [2] amounted to 2.06% [at 29.8 µM].

Turning to `O=C([C@@H]1CCCN(c2ccc3[nH]c(C4(n5cc(Cl)cn5)CC4)nc3n2)C1)N1CCCC1`, the activity was -0.433% in assay [1], 0.992% in assay [3] and 0.881% in assay [4]. Besides, the activity change, negative = inhibition in assay [2] came to 0%.

Regarding `O=S(=O)(Nc1cc(Cl)c(Oc2cnc3ccccc3c2)c(Cl)c1)c1ccc(Cl)cc1Cl`, the activity was -8.48% in assay [1], -47.5% in assay [3] and -24% in assay [4]. Also, the Potency in assay [2] is 34.1 µM (active).

For `C[C@H](Oc1cc(-c2cnn(C3CCNCC3)c2)cnc1N)c1c(Cl)ccc(F)c1Cl`, the activity in assay [1] is -64.7%; in assay [3], -75.2%; in assay [4] it was -61.8%. Moreover, the Potency in assay [2] was 27.1 µM (active).

In the case of `Cc1ccc(C)c(-c2cc(C(F)(F)F)nn2-c2ccc(S(N)(=O)=O)cc2)c1`, the activity in assay [1] was -7.64%; in assay [3], -48.6%; in assay [4], -4.27%. Moreover, the activity change, negative = inhibition in assay [2] is -5.49%.

As to `N#Cc1ccc(N2N=C3c4ccc(C(=O)O)cc4CC[C@@H]3[C@@H]2C2CCCC2)cc1Cl`, the figures for the activity in assay [1], in assay [3] and in assay [4] were 7.42%, -82.8% and 0.228%, respectively. In assay [2], the activity change, negative = inhibition is -0.344%.

On to `CC1(CO)CC(O)[C@]2(C(=O)O)CCC34CC3(C=CC3[C@]5(C)C(CC[C@]34C)C(C)(CO)[C@@H](O)[C@H](O)[C@@H]5O)C2C1` (stereo not given in full), for which the figures for the activity in assay [1], in assay [3] and in assay [4] were -56.5%, -2.18% and -2.96%, respectively. Besides, the activity change, negative = inhibition in assay [2] was -5.29% [at 29.8 µM].

Turning to `C=C1C(=O)O[C@@H]2C=C(COC(C)=O)CC/C=C(\CO)CC[C@@H]12`, the activity was -83.7% in assay [1], 2.08% in assay [3] and 0.0072% in assay [4]. For the same compound, the activity change, negative = inhibition in assay [2] turned out to be 2.22%.

As for `Cc1nc(C#Cc2ccnc(Cl)c2)c(C)n1-c1ccc(F)cc1`, the activity was -47.3% in assay [1], -47.6% in assay [3] and -47.9% in assay [4]. In addition, the Potency in assay [2] was 30.4 µM (active).

Take `C/C(=N\N=C(N)N)c1cc(NC(=O)CCCCCCCCC(=O)Nc2cc(/C(C)=N/N=C(N)N)cc(/C(C)=N/N=C(N)N)c2)cc(/C(C)=N/N=C(N)N)c1`: the activity in assay [1] is -85.9%; in assay [3], -74.6%; in assay [4], -75.4%. In addition, the Potency in assay [2] is 27.1 µM (active).

With `NC(N)=NC(=O)c1cnn(-c2cccc3ncccc23)c1C1CC1`, the figures for the activity in assay [1], in assay [3] and in assay [4] were -9.86%, -53.6% and -5.56%, respectively. Moreover, the activity change, negative = inhibition in assay [2] is -8.74%.

Turning to `NCC(CNc1nc(Nc2cccc(NC(=O)N3CCCC3)c2)ncc1I)C(=O)c1cccs1` (stereo not given), the activity in assay [1] is -3.81%; in assay [3], -36.6%; in assay [4], -13.7%. In addition, the activity change, negative = inhibition in assay [2] was 0%.

Turning to `c1cc(NC2CCNCC2)nc(-c2cnc3ccccn23)c1`, the activity in assay [1] was -7.29%; in assay [3], -8.81%; in assay [4], -8.43%. The activity change, negative = inhibition in assay [2] was -7.64%.

With `Fc1ccc2c(CCNCc3cccc(OCC(F)(F)C(F)F)c3)c[nH]c2c1`, the figures for the activity in assay [1], in assay [3] and in assay [4] were -0.052%, -8.62% and -13.2%, respectively. For the same compound, the activity change, negative = inhibition in assay [2] was determined as 0.441%.

Consider `C/C=C(/C)C(=O)O[C@H]1C=C(CO)C(=O)[C@H](OC(=O)/C(C)=C/CO)[C@H]1C(C)C`, for which the activity was -55.6% in assay [1], -3.04% in assay [3] and -1.6% in assay [4]. In addition, the activity change, negative = inhibition in assay [2] is -5.13%.

`Cc1[nH]c(/C=C2\C(=O)Nc3ccc(S(=O)(=O)N(C)c4cccc(Cl)c4)cc32)c(C)c1C(=O)N1CCN(C)CC1`: the activity in assay [1] was -10.8%; in assay [3] it was -49.1%; in assay [4], -9.35%. Further, the activity change, negative = inhibition in assay [2] is -2.8%.

Regarding `C[C@]12CC[C@@H]3c4ccc(O)c(O)c4CC[C@H]3[C@@H]1CCC2=O`, the activity is -61.7% in assay [1], -14.2% in assay [3] and -20.6% in assay [4]. Also, in assay [2], the activity change, negative = inhibition was -3.15%.

As for `CN(C)CCOC(C)(c1ccccc1)c1ccc(Cl)cc1` (stereo not given), the results for the activity in assay [1], in assay [3] and in assay [4] were -7.63%, -25.2% and -3.91%, respectively. In addition, the activity change, negative = inhibition in assay [2] is -4.69%.

Take `CCC(CC)C(c1ccc(Nc2nc3ccccc3s2)cc1)n1cncn1` (stereo not given): the activity was -3.56% in assay [1], -14.5% in assay [3] and -5.31% in assay [4]. Besides, in assay [2], the activity change, negative = inhibition is -4.47%.

For the compound `C=C1C(=O)OC2/C=C(\CO)CC/C=C(\C=O)C(OC)C(OC(=O)C(C)CC)C12` (stereo not given), the activity was -88.5% in assay [1], 4.11% in assay [3] and 1.39% in assay [4]. The activity change, negative = inhibition in assay [2] was determined as 0% [at 29.8 µM].

Turning to `N#CSc1cc(SC#N)c(N)nc1N`, the activity in assay [1] is -83.2%; in assay [3] it was -72%; in assay [4], -48.1%. For the same compound, the Potency in assay [2] was 4.08 µM (active).

Regarding `O=C(NCCCNc1nc(Nc2cccc(CN3CCOCC3)c2)ncc1C1CC1)C1CCC1`, the activity in assay [1] is -3.13%; in assay [3], -11.4%; in assay [4], -23.2%. Also, the activity change, negative = inhibition in assay [2] came out at 0%.

In the case of `O=C(c1ccccc1)c1c(O)cc(O)cc1O[C@@H]1O[C@H](CO)[C@@H](O)[C@H](O)[C@H]1O`, the activity in assay [1] was -80.6%; in assay [3], -5.29%; in assay [4], -6.01%. Also, the activity change, negative = inhibition in assay [2] is -2.61%.

As for `CS(=O)(=O)Nc1ccc2oc3c(OC(F)F)ccc(C(=O)Nc4c(Cl)cncc4Cl)c3c2c1`, the values for the activity in assay [1], in assay [3] and in assay [4] were -3.19%, -19.3% and -4.54%, respectively. The activity change, negative = inhibition in assay [2] is -1.02%.

Turning to `CC1(C)CC[C@]2(C(=O)O[C@@H]3O[C@H](CO)[C@@H](O)[C@H](O)[C@H]3O)CC[C@]3(C)C(=CCC4[C@@]5(C)CC[C@H](O[C@@H]6O[C@H](C(=O)O)[C@H](O)[C@H](O)[C@H]6O)C(C)(C)C5CC[C@]43C)[C@@H]2C1` (stereo not given in full), the activity is -55% in assay [1], -9.04% in assay [3] and -2.05% in assay [4]. Moreover, the activity change, negative = inhibition in assay [2] was -1.02% [at 19.1 µM].

As for `COc1cc2ncnc(Nc3cccc(I)c3)c2cc1OC`, the activity is -55.8% in assay [1], -40.1% in assay [3] and -56.9% in assay [4]. The Potency in assay [2] was 34.1 µM (active).
